Mdm2-MdmX inh: human Mdm2/MdmX binding inhibition; SaOS-2 split-luciferase Mdm2/MdmX complementation, luminescence; O15151+Q00987; AID 485346; inhibition, % at 8 µM; hit rate 3% among 330,000;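 active = inhibition of at least 50% at 8 µM in the primary screen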
Target sequence (O15151 whole entry, looked up): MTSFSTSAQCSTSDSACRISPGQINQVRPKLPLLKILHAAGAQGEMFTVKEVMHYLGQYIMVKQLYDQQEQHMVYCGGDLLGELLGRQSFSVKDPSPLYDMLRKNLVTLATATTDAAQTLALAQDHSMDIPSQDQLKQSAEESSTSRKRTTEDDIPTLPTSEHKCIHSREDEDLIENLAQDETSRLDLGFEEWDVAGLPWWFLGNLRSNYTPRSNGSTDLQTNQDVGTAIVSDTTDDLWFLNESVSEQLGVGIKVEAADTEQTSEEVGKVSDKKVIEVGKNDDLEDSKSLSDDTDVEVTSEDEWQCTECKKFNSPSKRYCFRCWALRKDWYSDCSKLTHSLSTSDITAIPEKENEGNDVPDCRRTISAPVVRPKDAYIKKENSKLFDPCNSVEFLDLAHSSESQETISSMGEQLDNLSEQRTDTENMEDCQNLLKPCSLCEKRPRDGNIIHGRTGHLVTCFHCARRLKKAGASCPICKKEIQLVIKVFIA
Target sequence (Q00987 whole entry, looked up): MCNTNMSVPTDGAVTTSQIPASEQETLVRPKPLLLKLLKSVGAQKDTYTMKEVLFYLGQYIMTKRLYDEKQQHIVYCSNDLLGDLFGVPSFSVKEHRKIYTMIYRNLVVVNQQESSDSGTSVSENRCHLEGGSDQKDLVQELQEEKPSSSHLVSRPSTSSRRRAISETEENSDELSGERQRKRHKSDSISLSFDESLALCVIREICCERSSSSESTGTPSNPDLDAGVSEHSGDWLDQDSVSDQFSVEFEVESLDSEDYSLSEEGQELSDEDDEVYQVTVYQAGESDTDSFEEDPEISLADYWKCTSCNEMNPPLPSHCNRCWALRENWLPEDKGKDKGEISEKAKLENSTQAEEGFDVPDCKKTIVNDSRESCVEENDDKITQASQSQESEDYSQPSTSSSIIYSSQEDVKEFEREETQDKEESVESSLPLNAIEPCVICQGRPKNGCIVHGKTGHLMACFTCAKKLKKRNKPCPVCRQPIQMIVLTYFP
Gli-Sufu block: Gli-Sufu pathway antagonism; Sufu-KO-LIGHT fibroblasts, Gli luciferase reporter luminescence; inhibition, % at 5 µM; hit rate 0.74% among 340,000; AID 588413;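 active = inhibition above about 55%, limit read from the data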;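 note: 0% = DMSO-treated cells and 100% = wells with medium but no cells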
697 NFkB inh: inhibitors of the PMA/ionomycin-induced NF-kB reporter in 697 B cells; 697 B-cell NF-kB luciferase reporter, 16 h; inhibition, % at 4 µM; AID 435022; hit rate 0.33% among 330,000; in the data active = inhibition above about 35%
CSC inhib: cancer stem cell inhibition; cancer stem cell-like cells viability, luminescence; inhibition, % at 7.5 µM; hit rate 1.1% among 300,000; AID 2717; in the data active = inhibition above about 75%; tested in HMLE shEcad cells
aSyn 5UTR inh: MLPCN primary screen, SNCA 5' untranslated region. alpha-synuclein 5'UTR reporter, inhibitor activity. AID 1813. hit rate 0.82% among 300,000. inhibition, % (tested at 7.5 µM); in the data active = inhibition above about 60%;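 note: H4 neuroglioblastoma cells stably carrying SNCA 5'UTR luciferase fusion; 0% = DMSO wells and 100% = positive control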
Jurkat NFkB inh: inhibitors of the PMA/ionomycin-induced NF-kB reporter in Jurkat cells | PMA/ionomycin-induced NF-kB luciferase reporter, luminescence | inhibition, % at 4 µM | hit rate 0.53% among 330,000; in the data active = inhibition above about 50%
Mdm2 MdmX conf: confirmation of human Mdm2/MdmX interaction inhibitors; shares compounds with Mdm2-MdmX inh; Mdm2-MdmX binding, luminescent assay; inhibition, % at 8 µM; hit rate 55% among 10,000; in the data active = inhibition above about 40%
FLuc counter: inhibits full-length luciferase, flagging false Mdm2/MdmX hits; SaOS-2 full-length luciferase counterscreen, luminescence; hit rate 77% among 6,200; AID 504607; inhibition, % at 8 µM; shares compounds with Mdm2-MdmX inh;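 active = mean inhibition at 8 µM reaching about 37%, which flags the compound as non-specific, limit read from the data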;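 note: p53-null SaOS-2 cells with luciferase driven by a doxycycline-inducible promoter; compound on cells about two nights before reading with doxycycline added after day one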
* hit, by the source's call. This is a sample that favours compounds with a hit; in the whole collection about 4.5% have one here.

Screening N#CC1(NC(=O)CN2C(=O)c3ccccc3C2=O)CCCCC1 returned Mdm2-MdmX inh -25, Gli-Sufu block 1, 697 NFkB inh 0, CSC inhib -1 and Jurkat NFkB inh -9.
Screening COc1cc([N+](=O)[O-])cc(/C=N/NC(=O)c2cccnc2)c1O returned Mdm2-MdmX inh 55*, Gli-Sufu block 7, 697 NFkB inh 22, CSC inhib -4, aSyn 5UTR inh -5, Jurkat NFkB inh 3, Mdm2 MdmX conf 52* and FLuc counter 51*.
For O=C(NCCC(=O)N1CCC2(CC1)NCCc1[nH]cnc12)c1ccc(Br)cc1 the results were Mdm2-MdmX inh 6, Gli-Sufu block 7, 697 NFkB inh 5, CSC inhib -4, aSyn 5UTR inh 2 and Jurkat NFkB inh -1.
For CCOC(=O)c1ccc(N=c2sc(C(=O)OC)cc(=O)n2-c2ccc(C(=O)OCC)cc2)cc1 the results were Mdm2-MdmX inh 83*, Gli-Sufu block -2, 697 NFkB inh 30, CSC inhib 69, aSyn 5UTR inh -32, Jurkat NFkB inh 22 and Mdm2 MdmX conf -6.
Screening Cc1ccc(-n2nc3c(N4CCC(C(=O)NCc5ccccc5C)CC4)nnc(C)c3c2C)cc1 returned Mdm2-MdmX inh 96*, Gli-Sufu block 53, 697 NFkB inh 14, CSC inhib 46, aSyn 5UTR inh 45, Jurkat NFkB inh 32 and Mdm2 MdmX conf 32.
For CN1CCN(c2ccc(Cl)cc2NC(=O)/C=C/c2ccc(F)cc2)CC1 the results were Mdm2-MdmX inh 52*, Gli-Sufu block 31, 697 NFkB inh -7, CSC inhib 6, aSyn 5UTR inh -44, Jurkat NFkB inh 9 and Mdm2 MdmX conf 14.
Screening CCOC(=O)C1CNc2cc(S(=O)(=O)CC)ccc2O1 (centres undefined) returned Mdm2-MdmX inh -8, Gli-Sufu block 3, 697 NFkB inh 12, CSC inhib -9, aSyn 5UTR inh -2 and Jurkat NFkB inh 4.
COC(=O)CC1C(=O)NCCN1Cc1cn(-c2ccc(C)cc2)nc1-c1cccc(C)c1 (centres undefined) was read as Mdm2-MdmX inh 2, Gli-Sufu block 3, 697 NFkB inh -15, CSC inhib -9, aSyn 5UTR inh -37 and Jurkat NFkB inh 0.
CCn1nc(NS(=O)(=O)c2ccc(NC(C)=O)cc2)c2cc3cc(C)ccc3nc21 was read as Mdm2-MdmX inh 8, Gli-Sufu block -20, 697 NFkB inh -17, CSC inhib 1, aSyn 5UTR inh -35 and Jurkat NFkB inh -3.
For COC(=O)[C@H](Cc1ccccc1)NC(=O)NCCc1ccccc1F the results were Mdm2-MdmX inh -13, Gli-Sufu block 1, 697 NFkB inh 13, CSC inhib -9, aSyn 5UTR inh -12 and Jurkat NFkB inh 13.
`CCS(=O)(=O)c1nc2ccccc2n1Cc1ccccc1Cl` gave Mdm2-MdmX inh 69*, Gli-Sufu block -6, 697 NFkB inh 10, CSC inhib -2, aSyn 5UTR inh -4, Jurkat NFkB inh 0 and Mdm2 MdmX conf 35.
`N#C/C(=C/c1ccc(Sc2nc3ccccc3[nH]2)o1)c1cccc(Br)c1` gave Mdm2-MdmX inh 60*, Gli-Sufu block 5, 697 NFkB inh 10, CSC inhib 60, aSyn 5UTR inh -7, Jurkat NFkB inh -9 and Mdm2 MdmX conf 12.
Screening c1ccc(-c2csc(Nc3nc(N4CCOCC4)nc(N4CCOCC4)n3)n2)cc1 returned Mdm2-MdmX inh 4, Gli-Sufu block 10, 697 NFkB inh 22, CSC inhib 2, aSyn 5UTR inh -19 and Jurkat NFkB inh -11.
Cn1cc(C(=O)N/N=C/c2ccc3c(c2)OCO3)c2ccccc21 was read as Mdm2-MdmX inh 66*, Gli-Sufu block -52, 697 NFkB inh -201, CSC inhib 32, aSyn 5UTR inh -276, Jurkat NFkB inh 2, Mdm2 MdmX conf 44* and FLuc counter 64*.
`O=CNC1c2ccccc2CCc2ccccc21` gave Gli-Sufu block 1.
For COc1ccc(-c2cc(C(F)(F)F)nc(-n3ccnc3C)n2)cc1 the results were Mdm2-MdmX inh 55*, Gli-Sufu block 22, 697 NFkB inh -2, CSC inhib 7, aSyn 5UTR inh -9, Jurkat NFkB inh 5 and Mdm2 MdmX conf 36.
`COc1ccc(NC(=O)COC(=O)c2c3c(nc4ccccc24)CCCC3)cc1` gave Mdm2-MdmX inh 37, Gli-Sufu block 36, 697 NFkB inh -5, CSC inhib -2, aSyn 5UTR inh 20 and Jurkat NFkB inh 8.
CCOC(=O)N1CCN(S(=O)(=O)c2ccc(C(=O)NNc3nc4cc(C)cc(C)c4s3)cc2)CC1 was read as Mdm2-MdmX inh 79*, Gli-Sufu block 5, 697 NFkB inh -22, CSC inhib 103*, aSyn 5UTR inh 66*, Jurkat NFkB inh -3, Mdm2 MdmX conf 46* and FLuc counter 47*.
Screening CCOc1ccc(NC(=O)C(=O)NCCN2CCN(S(=O)(=O)c3ccc(C)cc3)CC2)cc1 returned Mdm2-MdmX inh 35, Gli-Sufu block 27, 697 NFkB inh 0, CSC inhib -3, aSyn 5UTR inh 4 and Jurkat NFkB inh 8.
Screening COc1ccc(CN(C(=O)c2ccco2)c2ccc(C)c(C)c2)cc1 returned Mdm2-MdmX inh 58*, Gli-Sufu block -3, 697 NFkB inh -11, CSC inhib 9, aSyn 5UTR inh 10, Jurkat NFkB inh 1, Mdm2 MdmX conf 57* and FLuc counter 60*.
For CN1CCN(S(=O)(=O)c2cccc(C(=O)Nc3ccc(Br)cc3Br)c2)CC1 the results were Mdm2-MdmX inh 23, Gli-Sufu block 14, 697 NFkB inh -3, CSC inhib 7, aSyn 5UTR inh 10 and Jurkat NFkB inh 11.
O=C(Nc1cccc(Cl)c1)NC1CCN(C2CCCCC2)C1 (centres undefined) was read as Mdm2-MdmX inh 15, Gli-Sufu block 34, 697 NFkB inh -25, CSC inhib 2, aSyn 5UTR inh -3 and Jurkat NFkB inh 8.
For Cc1[nH]n(-c2ccccc2)c(=O)c1/C=N/NC(=O)c1cccc([N+](=O)[O-])c1 the results were Mdm2-MdmX inh 52*, Gli-Sufu block 5, 697 NFkB inh -2, CSC inhib 5, Jurkat NFkB inh 3, Mdm2 MdmX conf 44* and FLuc counter 6.
O=C(CN(C(=O)c1ccc(Cl)cc1)C1CCCCC1)Nc1ccc(Cl)c([N+](=O)[O-])c1 was read as Mdm2-MdmX inh 65*, Gli-Sufu block 31, 697 NFkB inh 5, CSC inhib 31, aSyn 5UTR inh -1, Jurkat NFkB inh 8, Mdm2 MdmX conf 43* and FLuc counter 72*.
CCOc1cc(/C=N/NC(=O)N/N=C/c2ccc(O)c(OCC)c2)ccc1O was read as Mdm2-MdmX inh 60*, Gli-Sufu block -87, 697 NFkB inh -7, CSC inhib 59, aSyn 5UTR inh -20, Jurkat NFkB inh 34, Mdm2 MdmX conf 49* and FLuc counter 81*.

Compound activity as filed in PubChem BioAssay.
